“And” between values parts separate entries of the source, which are not always exact repeats. Identical values can stand only once. Among all 5,500 compounds or so, about 2,000 (36%) were called active. Not shown: some 18% with an inconclusive outcome. No stated cut-off is given here; in the data, active means normalized growth mostly below about 0.91 (no sharp cut-off); inconclusive means no clear call, values can overlap the other calls; inactive means mostly above about 0.92. The list shows a part of the results.
Experiment: chemical genetic growth profiling, strain panel (AID 1159580);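 further: tested at 20 µM; growth read once vehicle control cultures reached saturation at 30 °C; 1 = growth at the plate median or of vehicle wells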
Conditions: S. cerevisiae deletion strains, growth OD

Measured: normalized growth

Nc1nc(N)c2nc(-c3ccccc3)c(N)nc2n1
inactive: locus YAL013W, strain DEP1, stronger effect = lower value 1 | locus YAL021C, strain ccr4, stronger effect = lower value 1.01 | locus YAL026C, strain drs2, stronger effect = lower value 1.01 | locus YAL030W, strain snc1, stronger effect = lower value 0.998 | locus YAL040C, strain CLN3, stronger effect = lower value 0.986 | locus YBL061C, strain skt5, stronger effect = lower value 1 | locus YBR009C, strain hhf1, stronger effect = lower value 0.969 | locus YBR021W, strain FUR4, stronger effect = lower value 1.01 | locus YBR023C, strain chs3, stronger effect = lower value 0.997 | locus YBR171W, strain sec66, stronger effect = lower value 1.01 | locus YBR229C, strain ROT2, stronger effect = lower value 1 | locus YBR231C, strain swc5, stronger effect = lower value 1 | locus YBR279W, strain paf1, stronger effect = lower value 0.994 | locus YCL011C, strain gbp2, stronger effect = lower value 0.992 | locus YCL016C, strain dcc1, stronger effect = lower value 0.999 | locus YCL029C, strain bik1, stronger effect = lower value 1.01 | locus YCL061C, strain MRC1 (second series), stronger effect = lower value 0.989 | locus YCL061C, strain MRC1, stronger effect = lower value 1.01 | locus YCL069W, strain vba3, stronger effect = lower value 1 | locus YCR088W, strain abp1, stronger effect = lower value 0.992 | locus YDL005C, strain med2, stronger effect = lower value 1.01 | locus YDL035C, strain GPR1, stronger effect = lower value 1.01 | locus YDL040C, strain nat1, stronger effect = lower value 1.01 | locus YDL074C, strain BRE1, stronger effect = lower value 0.973 | locus YDL101C, strain DUN1, stronger effect = lower value 1.01 | locus YDL134C, strain PPH21, stronger effect = lower value 1 | locus YDL185W, strain tfp1, stronger effect = lower value 1.01 | locus YDL192W, strain arf1, stronger effect = lower value 1.01 | locus YDR001C, strain nth1, stronger effect = lower value 1.02 | locus YDR069C, strain doa4, stronger effect = lower value 1 | locus YDR101C, strain arx1, stronger effect = lower value 0.999 | locus YDR137W, strain rgp1, stronger effect = lower value 1 | locus YDR150W, strain NUM1, stronger effect = lower value 0.987 and 0.981 | locus YDR159W, strain sac3, stronger effect = lower value 0.951 | locus YDR162C, strain NBP2, stronger effect = lower value 1.01 | locus YDR195W, strain ref2 1 | locus YDR297W, strain sur2, stronger effect = lower value 1 | locus YDR318W, strain mcm21, stronger effect = lower value 1 | locus YDR334W, strain swr1, stronger effect = lower value 1 | locus YDR335W, strain msn5, stronger effect = lower value 1 | locus YDR363W, strain ESC2, stronger effect = lower value 1 | locus YDR388W, stronger effect = lower value 1.01 | locus YDR392W, strain spt3, stronger effect = lower value 0.946 | locus YDR502C, strain sam2, stronger effect = lower value 1 | locus YEL003W, strain gim4, stronger effect = lower value 1.01 | locus YEL037C, strain rad23, stronger effect = lower value 0.997 | locus YEL061C, strain CIN8 (second series), stronger effect = lower value 1 | locus YEL061C, strain CIN8, stronger effect = lower value 1 | locus YER002W, strain NOP16, stronger effect = lower value 1 | locus YER015W, strain faa2, stronger effect = lower value 0.993 | locus YER016W, strain bim1, stronger effect = lower value 0.966 | locus YER110C, stronger effect = lower value 1.01 | locus YER111C, strain swi4, stronger effect = lower value 1.01 | locus YER155C, strain BEM2 (second series), stronger effect = lower value 0.957 | locus YER155C, strain BEM2, stronger effect = lower value 1.01 | locus YER167W, strain BCK2, stronger effect = lower value 1.01 | locus YFR010W, strain ubp6, stronger effect = lower value 1.02 | locus YGL078C, strain dbp3, stronger effect = lower value 1.01 | locus YGL086W, strain mad1, stronger effect = lower value 1 | locus YGL167C, strain pmr1, stronger effect = lower value 1.01 | locus YGL173C, strain kem1, stronger effect = lower value 1 | locus YGL227W, strain vid30, stronger effect = lower value 1.01 | locus YGL240W, strain doc1, stronger effect = lower value 1 | locus YGL248W, strain PDE1, stronger effect = lower value 0.999 | locus YGL253W, strain hxk2, stronger effect = lower value 0.99 | locus YGR078C, strain PAC10, stronger effect = lower value 0.996 and 0.977 | locus YGR135W, strain pre9, stronger effect = lower value 1.01 | locus YGR229C, strain SMI1, stronger effect = lower value 1.02 | locus YGR252W, strain gcn5, stronger effect = lower value 0.939 | locus YHR013C, strain ard1, stronger effect = lower value 0.978 | locus YHR027C, strain rpn1, stronger effect = lower value 1 | locus YHR030C, strain SLT2, stronger effect = lower value 0.999 and 0.991 | locus YHR079C, strain IRE1 (second series), stronger effect = lower value 1.02 | locus YHR079C, strain IRE1, stronger effect = lower value 0.975 | locus YHR094C, strain hxt1, stronger effect = lower value 1 | locus YHR129C, strain ARP1, stronger effect = lower value 0.993 | locus YHR142W, strain chs7, stronger effect = lower value 0.996 | locus YHR200W, strain rpn10, stronger effect = lower value 1.01 | locus YIL066C, strain RNR3, stronger effect = lower value 1 | locus YIL073C, strain SPO22, stronger effect = lower value 1.05 | locus YIL125W, strain kgd1, stronger effect = lower value 1.01 | locus YIR030C, strain dcg1, stronger effect = lower value 1.01 | locus YJL092W, strain hpr5, stronger effect = lower value 1.01 | locus YJL095W, strain BCK1 (second series), stronger effect = lower value 1.01 | locus YJL095W, strain BCK1, stronger effect = lower value 0.988 | locus YJL115W, strain asf1, stronger effect = lower value 1 | locus YJL129C, strain trk1, stronger effect = lower value 0.993 | locus YJL134W, strain LCB3, stronger effect = lower value 1 | locus YJL154C, strain vps35, stronger effect = lower value 0.992 | locus YJL164C, strain tpk1, stronger effect = lower value 0.981 | locus YJL166W, strain qcr8, stronger effect = lower value 1.02 | locus YJL168C, strain set2, stronger effect = lower value 1.01 | locus YJL187C, strain SWE1 (second series), stronger effect = lower value 1 | locus YJR043C, strain POL32, stronger effect = lower value 0.994 | locus YJR066W, strain TOR1, stronger effect = lower value 0.938
